Source: PubChem BioAssay (Broad Institute)
aSyn UTR act: Activators working through SNCA 5'UTR binding (MLPCN); activity score, % (tested at 7.5 µM), hits read low; AID 1814; hit rate 7.1% among 300,000; alpha-synuclein 5'UTR reporter, activators screen; in the data active means activity score below about -60%
Starred values were filed as active, the others as inactive. A selection follows.

SMILES	aSyn UTR act
COc1ccc(-c2cn3cccc(C)c3n2)cc1Br	-259*
O=C(c1cccs1)N1CCn2c1nc1ccccc12	-118*
CCN1CCN(c2cc(C)c3cc(NC(=O)c4ccc(C)c(C)c4)ccc3n2)CC1	17
O=C(c1ccc(Br)o1)N1CCc2ccccc21	-154*
Nc1ccc2nc(SCC(=O)c3ccccc3)sc2c1	-75*
C=CCc1cccc(CNc2cnc3ccccc3c2)c1O	-94*
Cc1cccc(NC(=O)c2ccc(N3CCCCC3)c([N+](=O)[O-])c2)n1	-157*
CCCN1CCC(=O)N([C@H](CSc2ccc(OC)cc2)c2ccccc2)CC1	-77*
Cc1cc(C)c(OCC(=O)Nc2ccc3c(c2)OCO3)cc1C	-112*
COc1cc(-c2cc(=O)c3c(O)cc(O)cc3o2)ccc1O	-79*
CC1CCN(S(=O)(=O)c2ccc(C(=O)Nc3nnc(-c4ccco4)o3)cc2)CC1	61
Cc1ccc(CN=c2c([N+](=O)[O-])nn(-c3ccc(Cl)cc3)n2O)cc1	-69*
Cc1ccc(-c2cn(-c3ccccc3F)c(=S)[nH]2)cc1	-124*
Cc1cccc(-n2cnc(C(=O)NC3CCCCCC3)c2)n1	-101*
N#Cc1c(NC(=O)c2ccccc2)sc2c1CCC2	-288*
Oc1cccc(/C=N/Nc2cccc3cccnc23)c1	-142*
O=C(N/N=C/c1ccc(N2CCOCC2)cc1)c1ccccn1	-103*
CCOc1cc(NC(=S)N2CCC(C(N)=O)CC2)c(C(=O)OC)cc1OCC	32
CSC1=NC(=O)/C(=C/c2ccc(SC)cc2)S1	-81*
Cc1ccc2nc(-c3ccc(-c4cccc(Cl)c4)cc3)c(NCc3ccccc3)n2c1	-68*
O=C(COc1ccccc1Cl)Nc1ccc2c(c1)OCCO2	-151*
Oc1ccc(-c2nnc(-c3ccccc3)c(-c3ccccc3)n2)cc1	-201*
COc1cc(/C=N/NC(=O)c2cccnc2)ccc1OCC(=O)Nc1ccccc1Cl	-73*
Cc1ccc(OCc2csc(N)n2)cc1	-108*
COc1cccc(NC(=S)Nc2cccnc2)c1	-93*
SMILES	aSyn UTR act
CN(C)CCCN(C(=O)c1ccc(S(=O)(=O)N2CCc3ccccc3C2)cc1)c1nc2ccc(F)cc2s1	99
COC(=O)c1ccc(N2CCC(C)CC2)c(N)c1	-99*
COc1ccc(N2CCN(c3nc4ccccn4c(=O)c3C=O)CC2)cc1	-68*
Brc1ccc(-c2nc(-c3ccncc3)no2)o1	-188*
O=C(Nc1ccc(F)cc1F)c1noc2c1CCC2	-169*
O=C(CSc1ccccn1)c1ccc(F)cc1	-130*
CN(c1ccccc1)c1nc(N)c([N+](=O)[O-])c(N2CCCC2)n1	-97*
Cc1cc(C)n2c(Br)c(CSc3nc4ccccc4o3)nc2n1	-87*
Cc1cc(C)n2nc(C(=O)NCCc3ccccc3)nc2n1	-72*
CCc1ccc(C(=O)Nn2cnc3ccccc3c2=O)cc1	-150*
O=C(c1ccccc1)c1nc[nH]c1C(=O)Nc1ccccc1	-91*
Cc1ccc2nc(COc3ccc(Cl)cc3)cc(=O)n2c1	-109*
c1csc(C2Nc3ccccc3-c3nc4ccccc4n32)c1 (stereo not drawn)	-83*
O=C(Nc1nc(-c2ccc(Cl)cc2)cs1)C1CCCO1 (stereo not drawn)	-90*
Cc1ccc(Nc2nc(CSc3nnnn3C)cs2)cc1	-103*
O=[N+]([O-])c1ccc2nc(/C=C/c3ccc(Cl)cc3)[nH]c2c1	-151*
Cc1cc(NCc2ccccn2)n2ncc(-c3ccc(Cl)cc3)c2n1	-97*
COc1ccc(N=CC2=C(O)c3ccccc3C2=O)cc1	-80*
Cc1ccc(NC(=O)Nc2ccc(F)cc2)cc1Cl	-130*
Cc1cccc(NC(=O)c2ccc(NCC3CCCO3)c([N+](=O)[O-])c2)c1 (stereo not drawn)	-64*
CCOC(=O)CNC(=O)c1ccc2c(c1)OCCO2	-64*
Oc1ccc(-c2nnc(SCc3ccccc3)o2)cc1	-138*
COc1nc(N/N=C/c2ccc(-c3ccccc3[N+](=O)[O-])o2)nc(N2CCOCC2)n1	-105*
Nc1c(C(=O)Nc2ccccc2Cl)nnn1-c1ccc2c(c1)OCCO2	-216*
O=C(Nc1cnc2ccccn2c1=O)c1ccc(F)cc1	-92*
SMILES	aSyn UTR act
O=C(Nc1nc2c(s1)CCc1ccccc1-2)c1cccs1	-110*
O=C(O)c1ccc(/C=N/Nc2cccc(C(F)(F)F)c2)cc1	-137*
COc1ccccc1Nc1nc(C)cs1	-106*
Cc1cccc(-c2noc(CCc3ccccc3)n2)c1	-121*
Cc1nn(C)c(Sc2ccccn2)c1[N+](=O)[O-]	-87*
Cc1ccc(C)c(OCC(=O)Nc2c[nH]c(=O)[nH]c2=O)c1	81
CC(Oc1ccc(Cl)cc1Cl)C(=O)Nc1cccc(O)c1 (stereo not drawn)	-62*
CCOc1ccc(C(=O)NCCc2ccccc2)cc1	61
COC(=O)c1ccc(Nc2cc(C)nc3ccccc23)cc1	65
Cc1cc(/C=C(\C#N)c2nc3ccccc3[nH]2)c(C)n1C	-224*
Cc1ccc(C(=O)Nc2ccccc2C(=O)Nc2ccccn2)cc1Cl	-70*
O=C(Nc1nc(=O)c2ccccc2s1)c1ccccc1	-157*
COC(=O)C1=C(O)/C(=C\c2cc(C)n(-c3ccccc3C)c2C)N=C1C	-82*
O=C(COC(=O)c1ccc(O)cc1)Nc1cccc(S(=O)(=O)N2CCCCC2)c1	29
Cc1ccccc1NC(=S)c1ccc2ccccc2n1	-110*
CSc1nsc(NC(=O)Cc2ccccc2)n1	-85*
O=C1/C(=C\c2ccccc2)CCc2c1[nH]c1ccccc21	-121*
O=[N+]([O-])c1cc(Cl)ccc1-c1nc(-c2ccccc2)no1	-181*
Cc1ccccc1-c1noc(-c2ccccc2F)n1	-259*
O=C(CSc1ccccn1)Nc1ccc2c(c1)CCC2	-77*
Cc1ccn2cc(C(=O)Nc3nnc(C)s3)nc2c1	-111*
COc1ccc(-c2csc(N=C(N)N)n2)cc1	-141*
COc1ccc2cc(-c3[nH]ncc3CN3C[C@@H]4CCC[C@H]3C4)ccc2c1	-78*
C/C(=N\NC(=O)c1cc(Cl)ccc1O)c1ccc(Br)s1	-76*
Cc1ccc(-n2ncc3c(SCC(=O)NNC(=O)c4ccco4)ncnc32)cc1	-106*
SMILES	aSyn UTR act
CCOc1ccccc1C1N=C(c2ccc(OC)cc2)CC(c2ccccc2O)N1 (stereo not drawn)	-234*
Cn1nnnc1N=N/C(=N/Nc1ccccc1)c1ccccc1	104
COC(=O)c1ccc(NC(=O)C(=O)c2cccn2C)cc1	-109*
O=C(NC1CCCCC1)C(c1cccnc1)N(C(=O)CCl)c1cccc(Cl)c1 (stereo not drawn)	-81*
Nc1nc(N)c2cc(Sc3ccc4ccccc4c3)ccc2n1	96
O=C1c2ccccc2S(=O)(=O)N1CC1CC(c2ccc(Cl)cc2)=NO1 (stereo not drawn)	-197*
C=CCn1c(=O)c2ccccc2n2c(SCc3nc4ccccc4s3)nnc12	-97*
CC(=O)Nc1ccc(S(=O)(=O)N2c3ccccc3C(C)=CC2(C)C)cc1	121
Cc1ccccc1N(CC(=O)NC1CCCC1)C(=O)c1csnn1	-146*
Cc1ccc(NC(=O)CN(C)S(=O)(=O)c2cccs2)cc1C	-86*
O=C(NC(=S)N1CCCCC1)c1csc([N+](=O)[O-])c1	-87*
c1ccc(-c2noc(-c3cccc4ccccc34)n2)cc1	-179*
Cc1sc(NC(=O)c2ccc(=O)n(C)n2)nc1-c1ccccc1	-95*
